Assay outcomes: PubChem BioAssay, National Center for Advancing Translational Sciences (NCATS)
G9a inh = qHTS Assay for Inhibitors of Histone Lysine Methyltransferase G9a; Histone-lysine N-methyltransferase EHMT2 (Homo sapiens), Q96KQ7; G9a H3K9 monomethylation, AlphaScreen, 2 h; Potency, µM (highest dose often 102 µM), most hits filed as inhibitors; 350,000 compounds, 8.8% hits; AID 504332, 2011; note: nearly all actives have a fitted effect of over 75% in size
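Quantitative HTS format: methyltransferase activity on a biotin-tagged H3K9 peptide is measured by AlphaScreen, using a rabbit anti-monomethyl-H3K9 antibody with streptavidin donor and anti-IgG acceptor beads. Final levels are 20 nM enzyme, 500 nM peptide, 20 uM SAM; 2 h RT.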
BAZ2B inh = qHTS Assay for Inhibitors of BAZ2B | AlphaScreen BAZ2B-H3K14Ac peptide displacement | Potency, µM (titrated, usually from 114 µM), most hits filed as inhibitors | 360,000 compounds, 4.4% hits | AID 504333, 2011; note: nearly all actives have a fitted effect of over 60% in size
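Inhibition is scored as reduced AlphaScreen emission. The BAZ2B/b-H3(5-23)K14Ac complex (50 nM each) in PBS pH 7.4, 0.01% Tween-20 meets compound (up to 110 uM) for 30 min at RT before bead addition.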
Sfp inh = qHTS Assay for Inhibitors of Bacillus subtilis Sfp phosphopantetheinyl transferase (PPTase); 4'-phosphopantetheinyl transferase ffp (Bacillus subtilis), Q9F4F7; Biochemical Sfp PPTase activity, qHTS; Potency, µM, hits mostly inhibitors; 310,000 compounds, 3.5% hits; AID 1490, 2009;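 note: the enzyme is Sfp with the accession as filed and its product quenches rhodamine fluorescence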
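Fluorescence-quenching assay: 15 nM Sfp-PPTase preincubated 15 min at room temperature with compound, then 5 uM rhodamine-CoA and 12.5 uM BHQ-2-labelled YbbR peptide added. Fluorescence (ex 525/em 598 nm) read at start and after 30 min; difference gives rate.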
HP1b binding inh = HTS for Inhibitors of HP1-beta Chromodomain Interactions with Methylated Histone Tails; Chromobox protein homolog 1 (Homo sapiens), P83916; AlphaScreen HP1-beta / biotin-H3K9me3 peptide binding; Potency, µM (highest dose often 114 µM), usual class: inhibitors; 390,000 compounds, 0.56% hits; note: nearly all actives have a fitted effect of over 70% in size
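HP1-beta protein (50 nM final) preincubated 30 min at room temperature with biotinylated H3(1-18)K9me3 peptide (50 nM) in PBS pH 7.4, 0.01% Tween-20, then compound added for 30 min. AlphaScreen streptavidin donor/nickel chelate acceptor beads (10 ug/mL final), 30 min dark, luminescence read.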
JMJD2A Tudor inh = qHTS Assay for Inhibitors of JMJD2A-Tudor Domain; Potency, µM (series often up to 114 µM), actives largely listed as inhibitors; 390,000 compounds, 4.4% hits; AlphaScreen JMJD2A-Tudor / H3K4me3 peptide binding; note: nearly all actives have a fitted effect of over 50% in size
A number is an active result; n = inactive; u = inconclusive; x = no result given; [ ] = dose if it differs, or a comment. Shown are actives, neighbours in structure and some others; about 12% of the full set was active somewhere. Calls come from the whole dose curve; as a rule, active = well fitted curve in the direction sought with a large enough effect; inconclusive = small, poorly fitted or top-dose-only effect, or another doubt; inactive = no such curve, though single readings can be large; an effect the other way counts as inactive or inconclusive.

SMILES | G9a inh | BAZ2B inh | Sfp inh | HP1b binding inh | JMJD2A Tudor inh
COc1ccc2[nH]c3c(c2c1)CCNC3C1CC=C(C)CC1 (centres undefined) | n | n | n | n | n
Cc1ccc2c(c1)N(CC(=O)c1cccc(Cl)c1)C(=O)C(C)O2 (centres undefined) | n | n | n | n | n
C=CCN1C(=O)/C(=C/c2ccc(OC(C)=O)c(OCC)c2[N+](=O)[O-])SC1=S | 6.3µM | 11µM | 16µM | 16µM | 25µM
COc1ccc(Nc2cc3n(c(=O)n2)CCc2cc(OC)c(OC)cc2-3)cc1 | n[2.33 µM] | n | n | n | u
CCn1c(SCC(=O)N/N=C(\C)c2ccncc2)nnc1-c1ccc(C)cc1 | 50µM | n | n | n | n
C=CCNC(=O)/C(=C/c1ccco1)NC(=O)c1ccc(Br)o1 | u | n | 10µM | n | n
Cc1occc1C(=O)NNC(=O)Cc1ccccc1 | 0.2µM | n | n | n | n
CCCCN(NC(C)=O)c1nc(Cl)nc(NC(C)C)n1 | 50µM | n | n | n | n
COc1ccc(S(=O)(=O)NCc2nc(-c3ccccc3)no2)cc1 | n | n | x | n | n
COc1ccc(OC)c(C2/C(=C(\O)c3ccc(OC)c(Cl)c3)C(=O)C(=O)N2CCN(C)C)c1 (centres undefined) | n[12.7 µM] | n | n | n | n
COc1cc(C2N(c3cc(C)on3)C(=O)C3CCCN32)cc(OC)c1OC (centres undefined) | n | n | n | n | u
CN(C)CCNc1nc(-c2ccco2)c2c(c1C#N)CC(C)(C)OC2 | n | n | n | n | n
CCC(C)NC(=O)C1(NC(=O)Nc2ccccc2)CCCCC1 (centres undefined) | n | n | n | u | 18µM
COc1ccc(Cc2nnc(NC(=O)c3ccc(C)cc3)s2)cc1OC | n | n | n | n | n
Cc1cc(N)ccc1N=Nc1c(C)n(C)n(-c2ccccc2)c1=O | n | n | n | n | u
COc1ccc(-c2csc3ncnc(N4CCN(c5ccccc5)CC4)c23)cc1 | 70.8µM | u | n | n | u
CC(=O)c1cc(-c2ccccc2)n(CC(=O)Nc2cccc(C)c2C)c1C | n | n | n | n | n
S=C(NCCCc1cnc[nH]1)NCCCN(CCc1ccccc1)c1ccc(Br)cn1 | x | x | x | u | 56µM
Cc1cccc(C)c1OCCCCn1c(C2CC(=O)N(c3ccc(F)cc3)C2)nc2ccccc21 (centres undefined) | 14µM | n | x | n | u
NC(=O)C1CCN(C(=S)c2cccs2)CC1 | u | n | n | n | n
CCOC(=O)CCC(=O)Nc1ccc(S(=O)(=O)N2CCc3ccccc32)cc1 | n | n | n | n | n
CCCc1cc(=O)[nH]c(SCC(=O)N(Cc2ccccc2)C(C)C)n1 | 1µM | u | n | n | n
c1ccc(N2CCN(c3cnccn3)CC2)nc1 | u | n | n | n | n
COc1ccccc1CN(Cc1cccnc1)S(=O)(=O)c1ccc(-n2cnnn2)c(OC)c1 | n | n | n | n | n
CN(C)c1ccc(CNC(=O)C2CCN(C(=O)c3ccc(-n4ccc5ccccc54)s3)CC2)cc1 | u | n | x | u | 18µM
SMILES | G9a inh | BAZ2B inh | Sfp inh | HP1b binding inh | JMJD2A Tudor inh
O=c1oc2ccccc2c(N2CCCC2)c1CN1CCCC1 | 56µM | n | n | n | n
O=C(Nc1ccc(CN2CCOCC2)cc1)c1cccc(F)c1 | n | n | n | n | n
CC(C)NC(=O)c1onc(CSc2ccc(F)c(F)c2)c1C(=O)NC(C)C | x | x | x | n | n
CCCn1c(=O)c2[nH]c(-c3ccc(OCC(=O)Nc4ccc(C(C)=O)cc4)cc3)nc2n(CCC)c1=O | x | x | n | x | x
Cc1ccc(S(=O)(=O)N2CCOCC2)cc1NC(=O)CSc1nc(N)cc(N)n1 | n | n | x | n | n
CC(C)Oc1ccc(CNCC2(O)CCOC(C)(C)C2)cc1 (centres undefined) | 8.9µM | u | n | u | 2.2µM
O=C(N/N=C/c1c[nH]c2ccccc12)c1sc2ccccc2c1Cl | n | u | n | n | u
O=C(Cn1cc(S(=O)(=O)Cc2ccc([N+](=O)[O-])cc2)c2ccccc21)N1CCOCC1 | 8.9µM | n | 40µM | n | n
CNCc1cn2cc(Cl)ccc2n1 | n | n | n | n | n
NC(=O)COc1c(-c2ccco2)oc2ccccc2c1=O | n | n | 89µM | n | n
Cc1cc(Nc2ccccc2C(=O)O)n(-c2ccc([N+](=O)[O-])cc2)n1 | n | n | n | n | n
CCOc1ccc(CN2CCNC(=O)C2CC(=O)NCCc2cnccn2)cc1 (centres undefined) | u | n | n | n | n
Cc1nc(CCN2C(=O)c3ccccc3C2=O)n[nH]1 | u | u | n | n | 25µM
CC1CCCC/C1=N\NC(=S)Nc1cccnc1 (centres undefined) | 3.16µM | u | 20µM | u | u
COc1ccc(-c2nn(-c3ccccc3)cc2/C=C2/SC(=S)N(CCC(=O)O)C2=O)cc1 | 40µM | 18µM | n | 35µM | 20µM
CC(C)(C)c1ccc(OCC(=O)NNC(=S)NC(=O)c2ccco2)c(Br)c1 | 28µM | n | n | u | u
CC(=O)CC(=O)Nc1nc(C)cc(C)n1 | n | n | n | n | n[11.4 µM]
Cc1ccc2nc(Cn3cc(C(F)(F)F)ccc3=O)cc(=O)n2c1 | n | n | n | u | n
COc1ccc(C(=O)NNC(=O)C(=O)NC(C)c2ccccc2)cc1OC (centres undefined) | 6.3µM | n | n | n | n
O=C(CSc1nnc(-c2ccncc2)n1-c1ccccc1)N1CCN(c2ccc(Cl)cc2)CC1 | 28µM | n | n | n | n
CN(CC(=O)Nc1ccccc1Br)C(=O)c1cccn1C | n[0.501 µM] | u | x | n | n
O=C(O)c1ccccc1C=NNc1ccccn1 | x | x | x | n | 28µM
O=S(=O)(c1ccc(Cl)cc1)n1c(Cc2ccccc2)nc2ccccc21 | u | n | n | n | n
CCOc1ccc(NS(=O)(=O)CC23CCC(CC2=O)C3(C)C)cc1 (centres undefined) | n[12.7 µM] | n | n | n | n
O=C(CS(=O)(=O)c1cn(CC(=O)N2CCOCC2)c2ccccc12)Nc1ccccc1 | u | x | n | n | n
SMILES | G9a inh | BAZ2B inh | Sfp inh | HP1b binding inh | JMJD2A Tudor inh
COc1ccc(C(CCN2CCCC2)c2c(OC)cc(OC)c3c(-c4ccccc4)cc(=O)oc23)cc1 (centres undefined) | n[12.7 µM] | n | n | n | u
CCOC(=O)c1cc(-c2ccc(C)cc2)n(CCC(=O)N2CCN(c3ccccn3)CC2)c1C | 28µM | 45µM | n | u | 35µM
COc1cccc(C2C(C(=O)c3cc4ccccc4o3)=C(O)C(=O)N2CCN2CCOCC2)c1 (centres undefined) | 45µM | n | n | n | n
CC(C)CNC(=O)NC1(C(F)(F)F)Oc2ccccc2O1 | u | n | n | n | n
CCOc1ccc(CN(C)CC(=O)Nc2cccc(S(=O)(=O)N(C)c3ccccc3)c2)cc1 | 5µM | x | n | u | 22µM
CCOC(=O)c1ccc(NS(=O)C23CC4CC(CC(C4)C2)C3)cc1 (centres undefined) | 5µM | n | n | n | n
COc1ccc(N(Cc2cc3ccccc3[nH]c2=O)C(=O)c2cccc(Cl)c2)cc1 | u | n | x | n | n
Cc1ccc(NC(=S)/C(=C(\[O-])c2ccc(C)c([N+](=O)[O-])c2)[n+]2ccccc2)cc1C | u | 56µM | n | x | x
O=C1CCCN1CCNC(=S)Nc1ccccc1 | n[12.7 µM] | n | n | n | n
CCOc1ccccc1OCCC(=O)OCC(=O)Nc1c(C)nn(-c2ccccc2)c1C | 56µM | n | x | n | n
